# Assay results published in PubChem BioAssay.
# Values joined by “and” are separate entries in the source; they are usually repeats but may differ in a detail not shown here. Equal values may be shown once. Results filed as inconclusive are left out. Active and inactive are the calls of the source.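 The calls were made as follows, unless noted: active = compounds whose cell count with miR-34 switched on is under 0.7 times the count with it off; inactive = the rest.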
# Tests used:
# [1] = viability loss with induced miR-34 in A549 – imaging, A549 dox-inducible miR-34, nuclei and caspase counts, primary screen (AID 1347080); details: A549 miR-34 inducible, Hoechst nuclei count, 48 h
# [2] = growth inhibition of DIPG cells – cell-based, MIPE5.0 library, qHTS (AID 1347068; cut-off not given, nearly all actives have IC50 up to about 30 µM;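 as to IC50: cells exposed to compound for 48 hours before viability readout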); details: SU-DIPG-XXV viability
# [3] = P. berghei load reduction in hepatocytes – cell-based, HepG2, luciferase luminescence, HepG2 viability, primary screen (AID 624349; in the data active = parasite load remaining mostly below about 12%, no sharp cut-off; inactive = mostly above about 10%;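 also: 100% = mean of DMSO negative control wells on the same plate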); details: P. berghei liver stage in HepG2, luciferase luminescence, concentration not given here; parasite load remaining: stronger effect = lower value; viability: measured here: HepG2 viability without parasites
# [4] = tested on: Hepatitis C virus NS3 helicase; test: blockers of NS3h binding to ssDNA – biochemical, fluorescence polarization, LOPAC1280 library, primary screen (AID 687035; in the data active = inhibition above about 37%); details: Purified HCV NS3 helicase, Cy5-dT15 ssDNA binding fluorescence polarization; stronger effect = higher value; concentration not given here
# [5] = compounds altering Cy5-DNA-NS3h complex signal – biochemical, LOPAC1280, artefact control for HCV NS3 helicase inhibitor project (AID 687037; call rule not given here); details: Cy5-DNA-NS3h complex fluorescence interference counterscreen
# [6] = blockers of cellular phospholipid synthesis – cell-based, LOPAC library, screen 4, primary screen (AID 1347384; call rule not given here); details: animal cells, phospholipid biosynthesis inhibition screen; at 10 µM
# [7] = galactose survival enhancers in mitochondrial complex I cybrids – cell-based, galactose medium, ATP luminescence, primary screen (AID 1645843;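 active = z-score of at least 1.8 in each of two replicates, scored against plate mean and spread of sample wells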;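 also: positive z means more ATP and so rescue of galactose-driven cybrid death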); details: complex I mutant cybrid cells, 72 h, stronger effect = higher value
# [8] = stronger effect = lower value, cell number ratio, induced over uninduced
# [9] = measured here: relative caspase fold change +Dox/-Dox
# [10] = measured here: total cells with miR-34 induction, stronger effect = lower value
# [11] = measured here: total cells without miR-34 induction
compound,measurement,setting,value
CCCCC(C)(C)[C@H](O)/C=C/[C@H]1C(=O)C[C@H](O)[C@@H]1C/C=C\CCCC(=O)O,fold change,[1]; [8],1.04 (inactive)
same,fold change,[1]; [9],0.943
same,cell count,[1]; [10],5440
same,cell count,[1]; [11],5250
C=CC(=O)N1CCC(C2CCNc3c(C(N)=O)c(-c4ccc(Oc5ccccc5)cc4)nn32)CC1 (configuration not stated),outcome,[2],inactive
O=C1NC(=O)/C(=C/c2ccc3nccnc3c2)S1,parasite load remaining,[3],25.6% (inactive)
same,viability,[3],76.4%
same,inhibition,[4],0% (inactive)
same,fluorescence ratio (interference),[5],1 (inactive)
same,outcome,[2],inactive
same,fold change,[1]; [8],0.99 (inactive) and 0.764 (inactive)
same,fold change,[1]; [9],0.943 and 0.46
same,cell count,[1]; [10],3810 and 4630
same,cell count,[1]; [11],3850 and 6050
same,outcome,[6],inactive
same,z-score,[7],0.905 (inactive)
CC(C)(C)S(=O)(=O)c1ccc2nccc(Nc3n[nH]c4ccc(F)cc34)c2c1,outcome,[2],inactive
CC=CCC(C)C(O)C1C(=O)NC(CC)C(=O)N(C)CC(=O)N(C)C(CC(C)C)C(=O)NC(C(C)C)C(=O)N(C)C(CC(C)C)C(=O)NC(C)C(=O)NC(C)C(=O)N(C)C(CC(C)C)C(=O)N(C)C(CC(C)C)C(=O)N(C)C(C(C)C)C(=O)N1C (configuration not stated),fold change,[1]; [8],1.07 (inactive) and 0.992 (inactive)
same,fold change,[1]; [9],0.343 and 1.41
CCOC(=O)c1ccc(N=Nc2ccc(O)c(CC(=O)O)c2)cc1,fold change,[1]; [8],0.95 (inactive)
same,fold change,[1]; [9],0.801
same,cell count,[1]; [10],6160
same,cell count,[1]; [11],6490
C[C@]12CC[C@@H]3c4cc(O)c(O)cc4CC[C@H]3[C@@H]1CC[C@@H]2O,fold change,[1]; [8],0.847 (inactive)
same,fold change,[1]; [9],2.78
same,cell count,[1]; [10],5010
same,cell count,[1]; [11],5920
CC1=NN(c2ccc(C(=O)O)cc2)C(=O)/C1=C/c1ccc(-c2cc(C)c(C)cc2[N+](=O)[O-])o1,outcome,[2],inactive
COc1cc2c(NC3CCN(C4CCCCC4)CC3)nc(N3CCCN(C(C)C)CC3)nc2cc1OCCCN1CCCCC1,IC50,[2],5.9 µM (active)
O=C(O)CCCCCCCCCCCNC(=O)NC12CC3CC(CC(C3)C1)C2,fold change,[1]; [8],0.971 (inactive)
same,fold change,[1]; [9],0.546
same,cell count,[1]; [10],5310
same,cell count,[1]; [11],5470
O=c1[nH]nc2c3c(cccc13)NC(CN1Cc3ccccc3C1)=N2,outcome,[2],inactive
O=C(O)CC1CCC(c2ccc(-c3ccc(Nc4ccc(C(F)(F)F)nc4)cn3)cc2)CC1 (configuration not stated),outcome,[2],inactive
CCOC(=O)C1=CCCCC1S(=O)(=O)Nc1ccc(F)cc1Cl (configuration not stated),outcome,[2],inactive
COc1ccc(-c2c(C)nn3c(NCCN4CCOCC4)cc(C)nc23)cc1OC,outcome,[2],inactive
CCCCC/C=C\C/C=C\CCCCCCCC(=O)OCC,fold change,[1]; [8],0.908 (inactive)
same,fold change,[1]; [9],0.749
same,cell count,[1]; [10],4750
same,cell count,[1]; [11],5230
CCC(O)/C=C/C=O (configuration not stated),fold change,[1]; [8],0.941 (inactive)
same,fold change,[1]; [9],1.21
same,cell count,[1]; [10],5860
same,cell count,[1]; [11],6230
Cn1c(NC[C@@H](N)Cc2ccccc2)nc(-c2ccncc2)c(-c2ccc3ccccc3c2)c1=O,outcome,[2],inactive
O=C(Nc1cccc(C(F)(F)F)c1)c1cccc2cc(Oc3cc(CO)ncn3)ccc12,outcome,[2],inactive
C=CC(=O)N[C@H]1CCOC[C@H]1Nc1ncc2cc(-c3c(Cl)c(OC)cc(OC)c3Cl)ccc2n1,outcome,[2],inactive
CC(CN1CCC(n2c(=O)[nH]c3cc(Cl)ccc32)CC1)NC(=O)c1ccc2ccccc2c1 (configuration not stated),fold change,[1]; [8],1.08 (inactive)
same,fold change,[1]; [9],1.2
same,cell count,[1]; [10],5810
same,cell count,[1]; [11],5380
O=C(O)COc1ccc(C(=O)c2cccs2)c(Cl)c1Cl,fold change,[1]; [8],0.964 (inactive)
same,fold change,[1]; [9],0.701
same,cell count,[1]; [10],5800
same,cell count,[1]; [11],6010
C#CCOc1ccccc1CCCCCC(=O)NS(C)(=O)=O,fold change,[1]; [8],0.952 (inactive)
same,fold change,[1]; [9],0.875
same,cell count,[1]; [10],5890
same,cell count,[1]; [11],6190
COc1ccc(C[C@H](N)C(=O)N[C@H]2[C@@H](O)[C@H](n3cnc4c(N(C)C)ncnc43)O[C@@H]2O)cc1,fold change,[1]; [8],0.887 (inactive)
same,fold change,[1]; [9],1.17
same,cell count,[1]; [10],1130
same,cell count,[1]; [11],1270
O=P(O)(O)O[C@H]1[C@@H](O)[C@H](O)[C@@H](OP(=O)(O)O)[C@H](OP(=O)(O)O)[C@H]1O,fold change,[1]; [8],0.877 (inactive)
same,fold change,[1]; [9],1.8
same,cell count,[1]; [10],5820
same,cell count,[1]; [11],6630
CCCCCCCC/C=C\CCCCCC(=O)OC,fold change,[1]; [8],0.895 (inactive)
same,fold change,[1]; [9],0.755
same,cell count,[1]; [10],5020
same,cell count,[1]; [11],5610
CC(=O)O[C@@]12C[C@@H](C)[C@@]3(O)[C@@H](C=C(CO)C[C@]4(O)C(=O)C(C)=C[C@@H]34)[C@@H]1C2(C)C,fold change,[1]; [8],0.95 (inactive)
same,fold change,[1]; [9],1.47
same,cell count,[1]; [10],5200
same,cell count,[1]; [11],5470
CCCCc1ccc(N=CNO)c(C)c1,fold change,[1]; [8],1.01 (inactive)
same,fold change,[1]; [9],0.762
same,cell count,[1]; [10],6020
same,cell count,[1]; [11],5950
CS(=O)(=O)NC(=O)CCC/C=C\C[C@H]1C(=O)C[C@@H](O)[C@@H]1/C=C/[C@@H](O)COc1ccccc1,fold change,[1]; [8],0.897 (inactive)
same,fold change,[1]; [9],1.55
same,cell count,[1]; [10],5660
same,cell count,[1]; [11],6300
CCCCCCCCCCCCCCCC(=O)OC[C@H](COP(=O)([O-])OCC[N+](C)(C)C)OC(=O)CCCCCCCCCCCCCCC,fold change,[1]; [8],0.881 (inactive)
same,fold change,[1]; [9],0.572
same,cell count,[1]; [10],5330
same,cell count,[1]; [11],6060
CC/C=C\C/C=C\C/C=C\C/C=C\CCCCCCC(=O)O,fold change,[1]; [8],1.03 (inactive)
same,fold change,[1]; [9],1
same,cell count,[1]; [10],5320
same,cell count,[1]; [11],5150
CCCCCCCC/C=C\CCCCCCCC(=O)C(F)(F)F,fold change,[1]; [8],0.972 (inactive)
same,fold change,[1]; [9],0.952
same,cell count,[1]; [10],6200
same,cell count,[1]; [11],6380
CCCCC/C=C\C=C1\C(=O)CC[C@@H]1C/C=C\CCCC(=O)O,fold change,[1]; [8],0.94 (inactive)
same,fold change,[1]; [9],0.792
same,cell count,[1]; [10],5640
same,cell count,[1]; [11],6000
O=C1O/C(=C/Br)CC[C@@H]1c1cccc2ccccc12,fold change,[1]; [8],0.956 (inactive)
same,fold change,[1]; [9],0.986
same,cell count,[1]; [10],5530
same,cell count,[1]; [11],5790
CC/C(=C\C(=N/O)C(N)=O)C(C)[N+](=O)[O-] (configuration not stated),fold change,[1]; [8],1.05 (inactive)
same,fold change,[1]; [9],1.1
same,cell count,[1]; [10],6540
same,cell count,[1]; [11],6230
CCCCC[C@@](C)(O)/C=C/[C@H]1C=CC(=O)[C@@H]1C/C=C\CCCC(=O)O,fold change,[1]; [8],0.996 (inactive)
same,fold change,[1]; [9],1.14
same,cell count,[1]; [10],5680
same,cell count,[1]; [11],5710
